Values without a mark were called inactive. Results filed as inconclusive are left out. A call without a number means that no potency is given here. The source made the active and inactive calls. Unless noted, the call rests on the fitted dose curve; in most records, active means well fitted curve in the direction sought with a large enough effect; inconclusive means small, poorly fitted or top-dose-only effect, or another doubt; inactive means no such curve, though single readings can be large; an effect the other way counts as inactive or inconclusive.
Experiments:
[1] = target: Cytochrome P450 1A2 (Homo sapiens) (UniProt P05177); assay: p450-cyp1a2 (AID 410; calls by dose curve; further: potency means the concentration at half of the fitted maximal effect)
Procedure, shortened: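 Luminescent readout of luciferin formed from Luciferin-ME by human CYP1A2; data normalized against complete inhibition by 57 uM furafylline. Enzyme 20nM, substrate 100uM at Km, 100mM KPO4 buffer, 60 min reaction at room temperature.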

[2] = target: 3',5'-cyclic-AMP phosphodiesterase 4B (Homo sapiens) (UniProt Q07343); assay: qHTS Assay for Inhibitors of PDE-IV (AID 607; active means well fitted activation curve with a large enough effect in the main read-out, with a control signal flat, not every such curve was filed as active)
Procedure, shortened: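 HEK293 ACTOne cells with CNG channel (1000/well), endogenous PDE4; membrane potential dye, compounds up to 22.9 uM final. Fluorescence Ex 535/Em 590; RO 20-1724 (100 uM final) as reference.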

[3] = target: Cytochrome P450 3A4 (Homo sapiens) (UniProt P08684); assay: qHTS Assay for Inhibitors and Substrates of Cytochrome P450 3A4 (AID 884); further: potency means the concentration at half of the fitted maximal effect; nearly all actives have a fitted effect of over 50% in size
Procedure, shortened: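 20 nM human CYP3A4 with 25 uM Luciferin-PPXE (at KM) in 200 mM KPO4, preincubated 10 min with compound; NADPH regeneration started a 60 min RT reaction. Luciferin detected by luminescence, normalized to 57 uM ketoconazole as full inhibition.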

[4] = target: Cytochrome P450 3A4 (Homo sapiens) (UniProt P08684); assay: qHTS Assay for Activators of Cytochrome P450 3A4 (AID 885); further: nearly all actives have a fitted effect of over 65% in size
Procedure, shortened: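 Human CYP3A4 (20 nM) with Luciferin-PPXE at 25 uM (its KM) in 200 mM KPO4; 10 min compound preincubation, then NADPH regeneration and 60 min reaction at RT. Luciferin read by luminescence; normalized to 57 uM ketoconazole full inhibition.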

[5] = target: Mitogen-activated protein kinase 10 (Mus musculus) (UniProt Q61831); assay: JNK3 AlphaScreen Assay (AID 530; active means well fitted curve in either direction with a large enough effect, not every such curve was filed as active;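 further: kinase came from lysate of stimulated human HepG2 cells; signal reports phosphorylation of biotinylated GST-cJun 1-79 at Ser73 with 10 µM ATP; series mostly up to about 57 µM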)
Procedure, shortened: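 Inhibitors reduce antibody binding to phosphorylated biotin-cJun, lowering AlphaScreen luminescence. Lysates from HepG2 cells pre-activated by IL-1beta plus TNF-alpha supplied JNK3; compounds were titrated.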

[6] = target: Cytochrome P450 2C19 (Homo sapiens) (UniProt P33261); assay: qHTS Assay for Inhibitors and Substrates of Cytochrome P450 2C19 (AID 899); further: potency means the concentration at half of the fitted maximal effect; nearly all actives have a fitted effect of over 60% in size
Procedure, shortened: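 NADPH-dependent conversion of Luciferin-H EGE (10uM, at KM) by 5nM enzyme in 50mM KPO4, 60 min at 37C following 10 min compound preincubation. Stopped with luciferin detection buffer; luminescence read after 20 min.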

[7] = target: Cytochrome P450 2C9 (Homo sapiens) (UniProt P11712); assay: qHTS Assay for Inhibitors and Substrates of Cytochrome P450 2C9 (AID 883); further: potency means the concentration at half of the fitted maximal effect; nearly all actives have a fitted effect of over 60% in size
Procedure, shortened: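 A luminogenic readout tracked human CYP2C9 (10nM) converting deoxyluciferin (100uM, at KM) in 25mM KPO4 during 60 min at 37C with regenerated NADPH. Values normalized to 57uM sulphaphenazole as complete inhibition.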

Sequence of Cytochrome P450 3A4 (Homo sapiens) (P08684 whole entry, looked up): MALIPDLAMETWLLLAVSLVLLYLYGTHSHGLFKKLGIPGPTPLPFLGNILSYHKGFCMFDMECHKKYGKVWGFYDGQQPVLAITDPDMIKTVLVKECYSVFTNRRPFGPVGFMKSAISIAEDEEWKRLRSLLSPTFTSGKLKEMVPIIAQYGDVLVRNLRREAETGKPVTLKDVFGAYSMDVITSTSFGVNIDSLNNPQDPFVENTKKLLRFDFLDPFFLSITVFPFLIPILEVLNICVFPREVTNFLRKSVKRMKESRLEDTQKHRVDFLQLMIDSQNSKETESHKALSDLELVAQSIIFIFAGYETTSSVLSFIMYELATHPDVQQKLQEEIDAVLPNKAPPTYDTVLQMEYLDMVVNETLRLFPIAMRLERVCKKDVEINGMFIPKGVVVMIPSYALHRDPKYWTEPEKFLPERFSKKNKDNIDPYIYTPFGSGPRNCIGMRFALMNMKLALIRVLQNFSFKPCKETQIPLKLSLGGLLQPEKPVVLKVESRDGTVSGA
Sequence of Cytochrome P450 1A2 (Homo sapiens) (P05177 whole entry, looked up): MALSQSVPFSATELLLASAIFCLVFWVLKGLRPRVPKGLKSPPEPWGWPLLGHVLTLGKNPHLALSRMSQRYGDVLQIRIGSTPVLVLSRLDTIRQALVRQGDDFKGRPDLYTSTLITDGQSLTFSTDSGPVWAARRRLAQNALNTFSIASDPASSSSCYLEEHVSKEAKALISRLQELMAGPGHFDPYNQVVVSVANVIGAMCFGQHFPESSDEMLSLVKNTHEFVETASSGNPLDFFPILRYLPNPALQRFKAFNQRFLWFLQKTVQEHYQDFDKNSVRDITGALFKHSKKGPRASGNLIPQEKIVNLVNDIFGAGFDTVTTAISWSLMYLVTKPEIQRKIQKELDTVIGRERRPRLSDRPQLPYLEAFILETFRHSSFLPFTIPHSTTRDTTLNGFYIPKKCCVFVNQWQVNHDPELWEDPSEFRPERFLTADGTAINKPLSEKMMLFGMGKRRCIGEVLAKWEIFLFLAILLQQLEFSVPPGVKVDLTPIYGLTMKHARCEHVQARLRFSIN
Sequence of 3',5'-cyclic-AMP phosphodiesterase 4B (Homo sapiens) (Q07343 whole entry, looked up): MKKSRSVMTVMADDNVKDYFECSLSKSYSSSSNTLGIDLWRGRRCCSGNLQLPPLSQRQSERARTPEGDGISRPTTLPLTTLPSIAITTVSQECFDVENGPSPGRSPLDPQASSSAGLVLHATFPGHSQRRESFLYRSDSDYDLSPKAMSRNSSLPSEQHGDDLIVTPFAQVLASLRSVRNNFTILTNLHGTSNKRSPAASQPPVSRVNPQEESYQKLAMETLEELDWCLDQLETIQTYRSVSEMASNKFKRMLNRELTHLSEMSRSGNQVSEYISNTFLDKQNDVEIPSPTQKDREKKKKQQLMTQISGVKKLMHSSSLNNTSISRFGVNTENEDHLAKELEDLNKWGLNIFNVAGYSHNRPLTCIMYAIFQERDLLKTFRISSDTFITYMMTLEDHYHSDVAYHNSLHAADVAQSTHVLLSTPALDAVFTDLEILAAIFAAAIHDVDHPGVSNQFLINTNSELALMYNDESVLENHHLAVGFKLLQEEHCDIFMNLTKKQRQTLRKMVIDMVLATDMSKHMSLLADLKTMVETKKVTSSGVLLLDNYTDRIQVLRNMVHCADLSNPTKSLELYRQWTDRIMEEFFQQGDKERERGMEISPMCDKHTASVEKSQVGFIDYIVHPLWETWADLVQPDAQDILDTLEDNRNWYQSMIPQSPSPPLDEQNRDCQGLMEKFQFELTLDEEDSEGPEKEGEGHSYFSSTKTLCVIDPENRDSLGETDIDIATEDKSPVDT
Sequence of Cytochrome P450 2C9 (Homo sapiens) (P11712 whole entry, looked up): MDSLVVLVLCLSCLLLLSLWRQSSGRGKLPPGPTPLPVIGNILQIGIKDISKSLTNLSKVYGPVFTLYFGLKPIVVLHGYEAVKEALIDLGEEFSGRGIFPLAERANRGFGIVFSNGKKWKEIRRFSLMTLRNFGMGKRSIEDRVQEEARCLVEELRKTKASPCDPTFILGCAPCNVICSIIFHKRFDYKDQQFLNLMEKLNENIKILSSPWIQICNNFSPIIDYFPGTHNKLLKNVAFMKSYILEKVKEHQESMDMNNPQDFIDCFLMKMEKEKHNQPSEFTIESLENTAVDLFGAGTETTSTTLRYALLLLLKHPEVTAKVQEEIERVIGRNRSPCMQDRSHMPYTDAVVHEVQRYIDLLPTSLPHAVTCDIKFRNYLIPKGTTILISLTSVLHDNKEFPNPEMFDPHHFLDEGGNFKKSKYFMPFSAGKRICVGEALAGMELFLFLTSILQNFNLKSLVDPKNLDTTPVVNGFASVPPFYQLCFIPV
Sequence of Cytochrome P450 2C19 (Homo sapiens) (P33261 whole entry, looked up): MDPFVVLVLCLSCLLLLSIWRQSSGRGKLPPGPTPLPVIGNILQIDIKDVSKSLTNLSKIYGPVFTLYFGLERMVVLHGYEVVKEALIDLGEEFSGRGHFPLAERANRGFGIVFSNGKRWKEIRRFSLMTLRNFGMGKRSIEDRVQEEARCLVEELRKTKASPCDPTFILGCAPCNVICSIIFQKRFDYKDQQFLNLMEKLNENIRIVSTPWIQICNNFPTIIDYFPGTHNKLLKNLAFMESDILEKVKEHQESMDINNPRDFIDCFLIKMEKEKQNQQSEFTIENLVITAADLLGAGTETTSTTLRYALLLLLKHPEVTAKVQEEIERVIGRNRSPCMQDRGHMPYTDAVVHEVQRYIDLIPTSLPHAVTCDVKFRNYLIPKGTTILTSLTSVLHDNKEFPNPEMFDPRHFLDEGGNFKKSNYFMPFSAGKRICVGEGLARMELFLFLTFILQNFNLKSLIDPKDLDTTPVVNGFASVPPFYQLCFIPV

| Structure (SMILES) | Potency [1] | Potency [2] | Potency [3] | Potency [4] | Potency [5] | Potency [6] | Potency [7] |
| --- | --- | --- | --- | --- | --- | --- | --- |
| COC(=O)C1(Cc2ccccc2)C=C2C(=C(C(C)C)C(=O)C2C)CN1 (stereo not drawn) | 15.8 µM (active) | inactive | 7.94 µM (active) | inactive | – | – | – |
| CCc1cccc2nc3c(c([Si](C)(C)C)c12)Cn1c-3cccc1=O | 2.51 µM (active) | – | – | inactive | inactive | – | – |
| CCCC[C@@H]1C[C@H]1C(NC(=O)c1ccccc1)c1ccc(Cl)cc1 (stereo partly drawn) | 1 µM (active) | – | 3.98 µM (active) | inactive | inactive | 0.631 µM (active) | – |
| CC[C@@]1(O)C(=O)COc2c1cc1n(c2=O)Cc2c-1nc1cccc(C(C)C)c1c2[Si](C)(C)C | 7.94 µM (active) | – | – | inactive | inactive | – | – |
| CCC/C=C(\CCC)C(NC(=O)c1cccs1)c1ccc(C(=O)OC)cc1 (stereo not drawn) | 5.01 µM (active) | – | 1.26 µM (active) | inactive | inactive | 0.794 µM (active) | – |
| CCC/C=C(\CCC)C(NC(=O)c1ccc(C(F)(F)F)cc1)c1ccc(C(F)(F)F)cc1 (stereo not drawn) | inactive | – | – | inactive | inactive | – | – |
| COC(=O)[C@@]1(Cc2ccc(OC)cc2)[C@@H]2C(=CC(=O)[C@H]2CC(=O)C(=O)N(C)C)CN1C(=O)c1ccccc1 | inactive | – | – | inactive | inactive | – | – |
| CCCC1(C(=O)OC)C=C2C(=C(C(C)C)C(=O)C2C)CN1 (stereo not drawn) | inactive | – | – | inactive | inactive | – | – |
| CCCC[C@@H]1C[C@H]1C(NC(=O)c1ccccc1)c1ccccc1 (stereo partly drawn) | 2.51 µM (active) | – | – | inactive | inactive | 0.398 µM (active) | – |
| COC(=O)[C@@]1(Cc2ccc(OC)cc2)[C@@H]2C(=CC(=O)[C@H]2CC(=O)C(=O)N2CCCC2)CN1C(=O)c1ccccc1 | inactive | – | – | inactive | inactive | – | – |
| COC(=O)[C@@]1(Cc2ccccc2)[C@H]2c3cc(C(=O)N4CCCC4)n(Cc4ccsc4Br)c3C[C@H]2CN1C(=O)c1ccccc1 | inactive | inactive | 3.98 µM (active) | inactive | – | 2.51 µM (active) | 2 µM (active) |
| CCC/C=C(\CCC)C(NS(=O)(=O)c1cccs1)c1ccc(C(=O)OC)cc1 (stereo not drawn) | 12.6 µM (active) | inactive | 3.16 µM (active) | inactive | – | 0.794 µM (active) | 2 µM (active) |
| CCC/C=C(\CCC)C(NS(=O)(=O)c1cccc2cccnc12)c1ccc(C(=O)OC)cc1 (stereo not drawn) | 6.31 µM (active) | – | 5.01 µM (active) | inactive | inactive | 3.16 µM (active) | – |
| COC(=O)c1ccc(C(NC(=O)c2ccccc2)[C@]2(C)C[C@H]2C2CCCCC2)cc1 (stereo partly drawn) | inactive | – | – | inactive | inactive | 2.51 µM (active) | – |
| CCCC[C@@H]1C[C@H]1C(NC(=O)c1ccco1)c1ccc(-c2ccccc2)cc1 (stereo partly drawn) | 5.01 µM (active) | – | – | inactive | inactive | – | – |
| CCCCCC1=C2CNC(C)(C(=O)OC)C=C2C(C)C1=O (stereo not drawn) | 25.1 µM (active) | – | – | inactive | inactive | – | – |

| Structure (SMILES) | Potency [1] | Potency [2] | Potency [3] | Potency [4] | Potency [5] | Potency [6] | Potency [7] |
| --- | --- | --- | --- | --- | --- | --- | --- |
| COC(=O)[C@@]1(Cc2ccc(F)cc2)[C@H]2c3cc(C(=O)N(C)C)n(Cc4ccc(C(F)(F)F)nc4)c3C[C@H]2CN1C(=O)c1ccccc1 | inactive | inactive | 1.26 µM (active) | inactive | – | – | – |
| COC(=O)[C@@]1(Cc2ccc(F)cc2)[C@H]2c3cc(C(=O)N(C)C)n(C)c3C[C@H]2CN1C(=O)c1ccccc1 | 31.6 µM (active) | inactive | – | – | – | – | – |
| CCC[C@@H]1C[C@@]1(CCC)C(NC(=O)c1ccccc1)c1cccc(Cl)c1 (stereo partly drawn) | inactive | – | – | inactive | inactive | – | – |
| CC(C)=C1C(=O)C(c2ccccc2)=C2CN3C(=O)N(CCc4ccccc4)C(=O)[C@]3(Cc3ccccc3)[C@H]21 | inactive | – | – | inactive | inactive | – | – |
| CC(C)c1cccc2nc3c(c(C(C)(C)C)c12)Cn1c-3cccc1=O | 12.6 µM (active) | – | – | inactive | inactive | – | – |
| COC(=O)[C@H]1C[C@@H]1[C@H](NC(=O)OCc1ccccc1)c1ccccc1 | 0.126 µM (active) | – | – | inactive | inactive | 3.16 µM (active) | – |
| CC[C@H]1C2=C3C(CC[C@H]4C(OCc5ccc(F)cc5C(F)(F)F)OC[C@](C)([C@@H]34)N(C(=O)OC(C)(C)C)C2)C(COC(C)=O)C1COC(C)=O (stereo partly drawn) | inactive | – | – | inactive | inactive | – | – |
| CCCCc1c2ccccc2nc2[nH]c3ccccc3c12 | 0.2 µM (active) | – | – | inactive | inactive | – | – |
| CCC/C=C(\CCC)C(NC(=O)c1ccccc1)c1ccccc1 (stereo not drawn) | 10 µM (active) | – | – | inactive | inactive | – | – |
| CC(C)c1cccc2cc3c(nc12)-c1cccc(=O)n1C3 | 0.501 µM (active) | – | – | inactive | inactive | – | – |
| COC(=O)[C@@H]1C[C@H]1[C@@H](NC(=O)c1ccccc1)c1ccccc1 | 5.01 µM (active) | – | – | – | inactive | 1.26 µM (active) | – |
| COC(=O)[C@@]1(Cc2ccc(OC)cc2)[C@H]2c3cc(C(=O)N4CCCC4)n(Cc4cc(F)cc5c4OCOC5)c3C[C@H]2CN1C(=O)c1ccccc1 | inactive | inactive | 2.51 µM (active) | inactive | – | 7.94 µM (active) | 6.31 µM (active) |
| c1ccc(-c2c3ccccc3nc3[nH]c4ccccc4c23)cc1 | 0.501 µM (active) | – | – | inactive | inactive | – | – |
| CC(C)(C)[Si](C)(C)c1c2c(nc3ccc(OCc4ccccc4)cc13)-c1cccc(=O)n1C2 | 5.01 µM (active) | – | – | inactive | inactive | – | – |
| COC(=O)[C@@]1(Cc2ccc(F)cc2)[C@H]2c3cc(C(=O)N4CCCC4)n(Cc4ccc(Cl)c(C(F)(F)F)c4)c3C[C@H]2CN1C(=O)c1ccccc1 | inactive | inactive | 2.51 µM (active) | inactive | – | – | – |

— PubChem BioAssay (NCATS)
